Compound activity as filed in PubChem.
KB-3-1 cytotox: qHTS assay for MDR1-selective chemotherapeutics: Primary screen using the parental adenocarcinoma cell KB-3-1. KB-3-1 viability, CellTiter-Glo ATP luminescence, 72 h. Potency, µM (top dose mostly 46.1 µM), hits mostly cytotoxic. 400,000 tested, 1.4% active; also: potency is read from the fitted curve at half-maximal effect; nearly all actives have a fitted effect of over 60% in size
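Parental KB-3-1 adenocarcinoma cells in phenol-red-free DMEM with 10% FBS were pin-treated with compounds at several concentrations, incubated 72 h at 37 °C, and viability read by CellTiter-Glo luminescence; concentration-effect curves were fitted after normalization.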
IL-1B inflam inh: qHTS for Inhibitors of Inflammasome Signaling: IL-1-beta AlphaLISA Primary Screen | THP-1 LPS/ATP IL-1B secretion, AlphaLISA, 16 h; active compounds read low | activity change, % at 57.5 µM | 360,000 tested, 4.7% active; in the data active = activity change below about -50%; inconclusive = mostly about -30% to -49%
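THP-1 cells pretreated 1 hr with compounds (up to 57.5 uM final), then stimulated with LPS (250 ng/mL final) plus ATP (1.25 mM final); secreted IL-1B measured by AlphaLISA after 16 hr, decreased signal indicating inhibition.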
HT1080-NT tox: qHTS for induction of synthetic lethality in tumor cells producing 2HG: qHTS for the HT-1080-NT fibrosarcoma cell line | Potency, µM (doses to about 46.1 µM), for inactives: at the highest dose activity, negative = less viability, usual class: cytotoxic | 360,000 tested, 1.6% active | AID 686970, 2013 | HT-1080-NT fibrosarcoma viability, CellTiter-Glo ATP luminescence, 48 h;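 also: NT is the 2HG producing partner of a matched IDH1 knockdown line; potency is read from the fitted curve at half-maximal effect; 0% = DMSO-treated cells and -100% = media-only wells without cells; nearly all actives have a fitted effect of over 55% in size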
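Viability by CellTiter-Glo luminescence after 48 h compound exposure at 37C of HT-1080-NT cells (750/well, RPMI, 5% FBS). % activity scaled between DMSO wells and medium-only wells, then curve-fitted and categorized by curve class.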
KB-V1 MDR tox: qHTS assay for MDR1-selective chemotherapeutics: Primary screen using the drug-selected MDR subline cells KB-V1. KB-V1 MDR cells viability, CellTiter-Glo, 72 h. Potency, µM (series often up to 46.1 µM), usual class: cytotoxic. 400,000 tested, 3.4% active. AID 1347076, 2019; also: potency is read from the fitted curve at half-maximal effect; nearly all actives have a fitted effect of over 60% in size
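KB-V1 MDR subline cells in DMEM (phenol-red free, 10% FBS) exposed to compounds in qHTS concentration series for 72 h at 37 degrees C. Viability read by CellTiter-Glo luminescence; concentration-effect curves fitted after normalization and correction.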
HT1080 IDH1KD tx: qHTS for induction of synthetic lethality in tumor cells producing 2HG: qHTS for the HT-1080-IDH1KD cell line. HT-1080 IDH1 knockdown viability, ATP luminescence, 48 h. Potency, µM (highest dose often 46.1 µM), for inactives: top-dose activity, negative = toxicity, most hits filed as cytotoxic. 360,000 tested, 2% active;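 also: potency is read from the fitted curve at half-maximal effect; 0% = DMSO wells and -100% = cell-free medium wells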
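Assay cells: HT-1080 with IDH1 knockdown, 750 per well, RPMI/5% FBS. Exposure: 48 h at 37 °C following 2 h pre-incubation. Read: CellTiter-Glo luminescence; fitted concentration-response, curve class assigned.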
* = called active by the depositor; i = inactive; ? = inconclusive; · = not tested or not shown; [ ] = another dose, or the depositor's remark. Rows were chosen to be rich in hits. Some 8.8% of all compounds tested hit in one or more screens of this group. Unless noted, calls follow the shape of the dose curve; as a rule, active = well fitted curve in the direction sought with a large enough effect; inconclusive = small, poorly fitted or top-dose-only effect, or another doubt; inactive = no such curve, though single readings can be large; an effect the other way counts as inactive or inconclusive. Unless noted, % is scaled to controls: 0 for no effect and ±100 for the full control effect.

SMILES | KB-3-1 cytotox | IL-1B inflam inh | HT1080-NT tox | KB-V1 MDR tox | HT1080 IDH1KD tx
CCOc1ccccc1C(=O)Nc1ccc(-n2nncc2-c2ccccc2)cc1 | i | · | · | i | ·
COc1ccc(-c2cc(C)no2)cc1S(=O)(=O)Nc1ccccc1 | ? | -11.9 | ? | i | 16.4µM*
COc1ccc(Cl)cc1C(=O)Nc1cccc(-c2ccc3nncn3n2)c1 | i | -63.7* | 4.5% | i | 13.2%
CC1=C(C(=O)Nc2ccccc2)C(c2ccncc2)n2nc(SCc3ccccc3)nc2N1 (configuration not stated) | i | · | · | ? | ·
COC(=O)CN1C(=S)N(Cc2ccccc2)C(=O)C1CC(=O)Nc1ccc(OC)cc1 (configuration not stated) | i | 23.4 | -5.0% | i | 3.7%
Cc1ccc(Cn2c(=N)c(C(=O)NCC3CCCO3)cc3c(=O)n4ccccc4nc32)cc1 (configuration not stated) | i | -1.0 | -2.0% | i | -19.7%
Cc1cccn2c(=O)c3cc(C(N)=S)c(=N)n(CCCOC(C)C)c3nc12 | ? | ? | -8.3% | i | -4.5%
Cc1cc2cc(C#N)c(N3CCOCC3)nc2cc1Cl | i | 8.0 | 4.5% | i | 18.5%
CCC(=O)N1CCc2cc(OC)c(OC)cc2C1COc1ccc(C(=O)OC)cc1 (configuration not stated) | i | -20.3 | -6.9%[9.24 µM] | i | ?
CCOC(=O)C1(Cc2cccc(OC)c2)CCN(C/C=C/c2ccc(OC)cc2)CC1 | ? | -170.9* | 13µM* | ? | ?
O=C(CSc1nnc(-c2ccccc2Br)n1-c1ccccc1)c1ccc(F)cc1 | ? | · | · | 18.4µM* | ·
O=C1CC(SC(=S)C2CCCC2=O)C(=O)N1 (configuration not stated) | i | -5.8 | -5.3% | i | -29.8%
CCCCCCCC(=O)NNC(=O)c1c(O)c2ccccc2n(CC)c1=O | ? | 19.6 | 11.5% | 18.4µM* | -2.2%
CCCn1c(=O)c(C(=O)NNC(=O)c2ccccc2Cl)c(O)c2ccccc21 | ? | 75.7 | -8.0% | 9.2µM* | ?
Cc1ccc(NS(=O)(=O)c2ccc3c(c2)C(Cl)(Cl)C(=O)N3)cc1C | i | · | · | i | ·
C=C[C@@]1(C)CC(=O)[C@]2(O)[C@@]3(C)[C@@H](O)CCC(C)(C)[C@@H]3[C@H](OC(C)=O)[C@H](O)[C@@]2(C)O1 | i | -21.4 | -14.9% | i | -10.5%
O=C(COc1coc(CN2CCc3ccccc3C2)cc1=O)Nc1ccc(F)cc1F | i | 13.1 | 1.0% | i | -3.2%
O=C1C(N2CCOCC2)=C(n2nnc3ccccc32)C(=O)c2ccccc21 | i | -78.4* | 11.6µM* | 4.11µM* | 16.4µM*
COc1ccccc1OCCCOc1ccc(/C=C2\SC(=O)NC2=O)cc1OC | i | -6.3 | -27.8% | i | ?
CC1CCN(S(=O)(=O)c2ccc(NC(=O)CN3CCCCCC3)cc2)CC1 | i | -50.2* | -16.7% | i | ?
Nc1ccc(O)cc1C(=O)OCC(=O)c1ccc(C2CCCCC2)cc1 | i | -93.6* | -14.8% | i | ?
COCc1cc(/C=N\NC(=O)Cc2ccc(OC)cc2)ccc1OC | i | -6.2 | -1.7% | 23.1µM* | 2.5%
CC1CCCCC1=NNC(=O)c1ccccc1 (configuration not stated) | i | -12.4 | 6.2% | i | 10.8%
CN(C)c1ccc(C(=C2C=CC(=[N+](C)C)C=C2)c2ccc(N(C)C)cc2)cc1 | 2.59µM* | · | · | i | ·
O=c1c2cc(N3CCOCC3)ccc2[nH]c(=S)n1Cc1cccc(Cl)c1 | i | 20.6 | ? | ? | ?
SMILES | KB-3-1 cytotox | IL-1B inflam inh | HT1080-NT tox | KB-V1 MDR tox | HT1080 IDH1KD tx
CCOC(=O)C1(Cc2cccc(OC)c2)CCN(CCO)CC1 | i | 0.0 | 6.1% | i | 3.6%
CC1(C)CC[C@]2(C(=O)O[C@@H]3O[C@H](CO)[C@@H](O)[C@H](O)[C@H]3O)CC[C@]3(C)C(=CCC4[C@@]5(C)CC[C@H](O[C@@H]6O[C@H](C(=O)O)[C@@H](O[C@H]7OC[C@@H](O)[C@@H](O)[C@@H]7O)[C@H](O)[C@H]6O)C(C)(C)C5CC[C@]43C)[C@@H]2C1 (some centres not stated) | i | 18.3 | 15.7% | i | 8.7%
COc1cccc(CN(C)C(=O)CN2C(=O)NC3(CCCc4ccccc43)C2=O)c1 (configuration not stated) | i | 23.5 | 0.6% | 20.6µM* | -7.4%
Cc1sc2ncnc(SCC(=O)c3cccs3)c2c1C | ? | -5.9 | -19.6% | 16.4µM* | -16.2%
Oc1cccc(/C=N/Nc2cc(N3CCOCC3)nc(N3CCOCC3)n2)c1 | i | -54.0* | -3.0% | ? | 3.3%
O=C1/C(=C/c2ccccc2)NC(=S)N1C(c1ccccc1)c1ccccc1 | ? | 18.9 | ? | ? | 9.2µM*
CCc1ccccc1N(C(=O)CNC(=O)c1ccco1)C(C(=O)NC1CCCC1)c1cccnc1 (configuration not stated) | i | 4.8 | 18.5% | i | 27.9%
Cc1cc(C(=O)NCC2COc3ccccc3O2)c2ccccc2n1 (configuration not stated) | i | -69.8* | -0.3% | ? | 0.3%
COC(=O)c1ccc(NC(=O)CCC(=O)c2ccc(F)cc2)cc1 | i | -13.7 | ? | i | -24.9%
Cc1nc(N/N=C/c2ccc(O)cc2O)cc(N2CCOCC2)n1 | ? | -99.1* | ? | ? | 4.11µM*
Cc1ccc(NC(=O)Cn2c(O)c(N=NC(=O)c3cc4ccccc4cc3O)c3ccccc32)cc1 | ? | -94.7* | 20.6µM* | ? | ?
O=c1c2c(-c3cccs3)csc2ncn1/N=C/c1ccc(OC(F)F)cc1 | i | -28.3 | -7.6% | 14.6µM* | -0.5%
CCOC(=O)C1(CCOc2ccccc2)CCN(Cc2cnc(C)[nH]2)CC1 | i | -94.0* | -11.3% | i | -11.3%
O=C(Nc1cccc(C(=O)NC2CC2)c1)c1ccccc1 | i | -2.1 | 11.4% | i | 6.8%
Cc1ccccc1Oc1nc2c(c(=O)n(C)c(=O)n2C)n1Cc1ccc(Br)cc1 | i | · | · | i | ·
c1ccc(CSc2ncnc3sccc23)cc1 | i | 0.0 | 9.7% | i | 11.2%
Cc1cccc(C)c1-n1nnnc1C1c2ccccc2C(=O)N1CCCN1CCOCC1 (configuration not stated) | i | 8.7 | 16.6% | ? | 24.3%
Cc1cc(OC(=O)c2cc(C(F)(F)F)cc(C(F)(F)F)c2)c([N+](=O)[O-])c(=O)[nH]1 | i | 24.9 | 0.3% | i | 2.8%
O=C(O)c1ccc(N/N=C/c2ccc(-c3ccccc3)cc2)cc1 | ? | -17.3 | 16.4µM* | i | 10.3µM*
CCOc1cc(C(=O)NCCN2C(=O)S/C(=C\c3cccnc3)C2=O)cc(OCC)c1OCC | i | -2.0 | -4.0% | i | -10.5%
CC(=O)N1CCN(c2ccc(NC(=O)c3ccc4c(c3)OCCO4)cc2Cl)CC1 | i | -88.3* | -20.9% | ? | -20.4%
S=C(Nc1cccc(Cl)c1)Nc1cccc2cnccc12 | 18.4µM* | ? | -7.6% | 23.1µM* | -13.1%
N#CC1(NC(=O)CSc2nc3ccccc3s2)CCCCC1 | i | -15.1 | 0.7% | 16.4µM* | -4.4%
